# Data reported in PubChem BioAssay AID588342 (National Center for Advancing Translational Sciences (NCATS), 2011).
# About 25,000 (6.9%) of roughly 360,000 compounds were called active. Where a call stands in place of a potency, no number is given. Roughly 9% stayed inconclusive and do not appear here. The sample holds actives, similar compounds and a random draw of the others, so the mix is not that of the screen. The call rests on the fitted dose curve; in most records, active means well fitted inhibition curve with a large enough effect; inconclusive means small, poorly fitted or top-dose-only effect; inactive means flat fitted curve, though single readings scatter.
# Biological target: Luciferin 4-monooxygenase (Photinus pyralis) (UniProt P08659)
# Sequence (P08659 whole entry, looked up): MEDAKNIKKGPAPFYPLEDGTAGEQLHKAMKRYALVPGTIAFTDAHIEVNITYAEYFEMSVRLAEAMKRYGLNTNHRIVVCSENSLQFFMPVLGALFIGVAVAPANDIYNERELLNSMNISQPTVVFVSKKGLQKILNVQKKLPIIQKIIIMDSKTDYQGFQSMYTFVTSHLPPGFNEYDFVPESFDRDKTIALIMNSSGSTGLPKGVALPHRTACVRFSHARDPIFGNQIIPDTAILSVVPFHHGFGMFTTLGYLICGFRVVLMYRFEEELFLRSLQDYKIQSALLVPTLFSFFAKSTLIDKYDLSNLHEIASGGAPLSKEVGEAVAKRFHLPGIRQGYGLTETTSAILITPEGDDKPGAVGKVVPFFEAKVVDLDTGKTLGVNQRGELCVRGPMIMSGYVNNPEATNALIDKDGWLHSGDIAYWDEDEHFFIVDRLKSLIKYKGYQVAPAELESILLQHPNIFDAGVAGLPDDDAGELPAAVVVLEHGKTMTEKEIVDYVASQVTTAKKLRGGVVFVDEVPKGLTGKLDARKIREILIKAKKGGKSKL
# Experiment: qHTS profiling assay for firefly luciferase inhibitor/activator using purifed enzyme and Km concentrations of substrates (counterscreen for miR-21 project); further: nearly all actives have a fitted effect of over 55% in size
# Conditions: purified FLuc, luminescence inhibition; series mostly up to 57.5 µM
# Procedure, shortened: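 Purified P. pyralis luciferase, 10 nM final, with Km-level 10 uM D-luciferin and 10 uM ATP in 50 mM Tris acetate pH 7.5, 10 mM Mg acetate, 0.01% Tween-20, 0.05% BSA; 6-point qHTS titration about 60 µM downward; luminescence read.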
# Potency means the concentration at half of the fitted maximal effect.
row,SMILES,Potency
1,Cc1c(C)n2c(SCC(=O)N3CCCC3)nnc2[nH]c1=O,inactive
2,N#CCc1ccc(OC(=O)c2cccnc2)cc1,inactive
3,COCCNC(=O)C1CCN(S(=O)(=O)c2ccc3c(c2)OCCO3)CC1,inactive
4,Cc1cccc(-n2ncc(Cl)c(Cl)c2=O)c1,inactive
5,COc1ccc(C(=O)NC(Cc2ccc(OC(=O)c3ccc(OC)cc3)cc2)C(=O)O)cc1 (stereo not drawn),12 µM (active)
6,CCOC(=O)C1CCN(c2c(Nc3cc(C)cc(C)c3)c(=O)c2=O)CC1,inactive
7,Cc1[nH]n(-c2ccccc2)c(=O)c1/C=N/NC(=O)c1ccoc1C,21.3 µM (active)
8,CCCc1nc2c(C)cc(-c3nc4ccccc4n3C)cc2n1Cc1ccc(-c2ccccc2C(=O)O)cc1,13.5 µM (active)
9,COCC(=O)Nc1nnc(COc2ccccc2)s1,inactive
10,COc1cc(C(c2c(NC(=O)c3ccco3)sc(C)c2C)N2CCOCC2)cc(OC)c1OC (stereo not drawn),inactive
11,COc1ccc(C(CC(=O)c2ccccc2)S(=O)(=O)c2ccccc2)cc1 (stereo not drawn),0.478 µM (active)
12,Cc1nc(SCC(=O)NC2CCCCC2C)c(C#N)c(C)c1C (stereo not drawn),inactive
13,Cc1ccc2nc(COc3ccc(NC(=O)COc4ccccc4F)cc3)cc(=O)n2c1,inactive
14,O=C(Nc1ccc(OCC(=O)N2CCOCC2)cc1)c1cc(F)c(F)cc1Cl,9.53 µM (active)
15,COc1cccc(N2CCN(S(=O)(=O)c3ccc4c(c3)CCCN4C(C)=O)CC2)c1,inactive
16,Cc1cccc(C(C)C)c1NC(=O)C(NS(=O)(=O)c1cccc2nsnc12)c1ccccc1 (stereo not drawn),inactive
17,CCOCCCNC(=O)c1c(NC(=O)Cc2coc3ccc(C)cc23)sc2c1CCC2,inactive
18,CC1CCCN(c2csc3ccc(F)cc3c2=O)C1 (stereo not drawn),6.01 µM (active)
19,O=C(N/N=C/c1cccnc1)c1cc2ccccc2cc1O,5.36 µM (active)
20,O=C(c1[nH]ncc1-c1ccc(Cl)cc1)C1CO1 (stereo not drawn),inactive
21,Cc1nn(C)c2c1c(C(F)(F)F)cc(=O)n2C(C)C(=O)NCc1ccc(Cl)cc1 (stereo not drawn),inactive
22,CC(C)c1ccc(NC(=O)COC(=O)c2ccc(CN3CCCC3=O)cc2)cc1,inactive
23,Cc1cc(C)cc(-n2ccnc2SCC(=O)Nc2nc3ccccc3s2)c1,inactive
24,CC(=O)c1cc(-c2ccccc2)[nH]c1N1CCCC1,inactive
25,Cn1nnnc1SCCCNCc1ccc(Cl)cc1,inactive
26,COc1ccccc1C(=O)OCC(=O)NCCNC(=O)COC(=O)c1ccccc1OC,inactive

row,SMILES,Potency
1,COc1ccc(-n2c(SC)nc3sc4c(c3c2=O)CCN(C(C)=O)C4)cc1,inactive
2,CCc1nnc(NC(=O)Cc2cccs2)s1,inactive
3,S=C(Nc1ccc2c(c1)OCO2)N1CCCC1,inactive
4,Cc1cccc(-n2c(C)cc(/C=N\NC(=O)c3cccs3)c2C)c1,1.2 µM (active)
5,COc1cccc(CNC(=O)COC(=O)CN2C(=O)NC3(CCCCC3C)C2=O)c1 (stereo not drawn),inactive
6,Cc1ccc(-c2nc3cccc(C)n3c2Nc2ccc3c(c2)OCCO3)cc1,inactive
7,C=CCc1cccc2cc(C(=O)Nc3ccc(NC(C)=O)cc3)c(=O)oc12,inactive
8,ClC1(Cl)CC1CSc1ncn[nH]1 (stereo not drawn),inactive
9,CCCN(CC(=O)NC(=O)NC1CCCCC1)CC(=O)Nc1cc(Cl)ccc1Cl,inactive
10,Cc1ccc(N2CC(C(=O)Nc3ccc(N(C)C)cc3)CC2=O)cc1Cl (stereo not drawn),inactive
11,CSc1ccc(NC(=O)Cn2nnnc2-c2ccccc2F)cc1,inactive
12,COc1ccc(OC)c(CNC(=O)CN2C(=O)CCn3nc(-c4cn(C)c5ccccc45)cc32)c1,inactive
13,CC(C)c1c(C(=O)N/N=C/c2ccc(-c3ccccc3)cc2)nnn1-c1nonc1N,inactive
14,COc1cccc(OCc2cc(C(=O)N3CCN(C(=O)c4ccco4)CC3)no2)c1,12 µM (active)
15,CCOC(=O)c1c(NC(C)=O)c2c3c(sc2n1Cc1c(C)cc(C)cc1C)CCCC3,inactive
16,CCOc1cc(C(=S)N2CCOCC2)ccc1O,inactive
17,Cc1cc(/C=C2/SC(=O)N(CC(=O)OC(C)C)C2=O)c(C)n1C,15.1 µM (active)
18,Cc1nc(SCCOc2ccc(Cl)cc2)[nH]c(=O)c1Cc1ccccc1,inactive
19,Cc1cccc(NC(=O)CSc2nc3[nH]ncc3c(=O)[nH]2)c1,inactive
20,O=C(NCc1cccnc1)c1nc(-c2cccs2)no1,inactive
21,COC(=O)c1ccc(OC)c(Cn2c(=O)n(Cc3ccccc3)c(=O)c3c2c2cc(OC)ccc2n3C)c1,inactive
22,COCCOC(=O)c1[nH]c2c(c1C)C(=O)CC(c1ccc(OC)cc1)C2 (stereo not drawn),inactive
23,CCCCNC(=O)C1CCCN(c2nnc(C)c3c(C)n(-c4ccc(Cl)cc4)nc23)C1 (stereo not drawn),inactive
24,O=C(Nc1cccc(Cl)c1)C1CCCN(c2cnccn2)C1 (stereo not drawn),inactive
25,O=C(Nc1cccc(OCC(=O)N2CCOCC2)c1)C1CCCCC1,inactive
26,Cc1nnc(N/N=C/c2ccccn2)[nH]c1=O,inactive

row,SMILES,Potency
1,CCc1cc(=O)oc2c(C)c(OCC(=O)NCCN3CCOCC3)ccc12,inactive
2,CO/N=C/c1cn(-c2ccc(Cl)cc2)nn1,inactive
3,Cc1ccc(CN2COc3cc(C)c4c(oc(=O)c5ccccc54)c3C2)cc1,inactive
4,CCCCN(CC)C(=S)Nc1ccc2nc3n(c(=O)c2c1)CCCCC3,inactive
5,COc1ccccc1N1CCN(c2ccc(=O)n(CC(=O)NCc3ccc(OC(C)C)cc3)n2)CC1,inactive
6,COC(=O)c1ccc(CSc2nc3ccccc3c(=O)n2-c2cccc(OC)c2)o1,inactive
7,Cc1ccc(NC(=O)CCCNC(=O)c2ccc(Cl)cc2)cc1S(=O)(=O)N1CCCCC1,inactive
8,CCOc1ccc(-c2n[nH]c3c2C(c2ccccc2OC)N(c2ccc(Br)cc2)C3=O)cc1 (stereo not drawn),inactive
9,COc1ccc(C(=O)OCC(=O)c2ccc(Cl)s2)c(OC)c1OC,21.3 µM (active)
10,CS(=O)(=O)c1ccc(-c2nnc(NC(=O)c3ccc4c(c3)OCCO4)o2)cc1,inactive
11,COC(=O)c1cnc(Nc2cc(C)ccc2OC)c2ccccc12,inactive
12,CCc1ccc(NC(=O)Nc2ccncc2)cc1,9.53 µM (active)
13,CCC1=[N+]([O-])C(C)(/C(C)=N\O)N(O)C1(C)C (stereo not drawn),inactive
14,CN(CC(=O)NCCc1ccc(F)cc1)CC(=O)Nc1ccc(F)c(F)c1F,inactive
15,CCCCN=C1C([N+](=O)[O-])=CC=C2C1=NC1(CCCCC1)N2O,inactive
16,Cc1ccc(C)c(NC(=O)CCC(=O)NNC(=O)c2cccs2)c1,inactive
17,CSc1ccc(/C=C/C(=O)NC23CC4CC(CC(C4)C2)C3)cc1,13.5 µM (active)
18,O=C(c1cc(-c2ccc(Cl)s2)nc2ccccc12)N1CCOCC1,23.9 µM (active)
19,N#Cc1ccccc1Sc1ccccc1C(=O)OCC(=O)NC1CCCCC1,inactive
20,CN(C)c1ccc(/C=N/NC(=O)c2ccc(Cn3cc(Br)cn3)o2)cc1,9.53 µM (active)
21,c1cc(-c2nn[nH]n2)ccc1CN1CCCCC1,inactive
22,CN1CCN(c2ccc(S(=O)(=O)Nc3ccccc3)cc2[N+](=O)[O-])CC1,inactive
23,CCOC(=O)CN1C(C(=O)c2ccccc2)=C(OC(=O)C(C)(C)C)c2ccccc2S1(=O)=O,inactive
24,CCCc1cc(-c2n[nH]c(=S)n2CC)c2ccccc2n1,inactive
25,COC(=O)c1ccc(C)c(NC(=O)C2CC(=O)N(C3CCCC(C)C3C)C2)c1 (stereo not drawn),inactive
26,O=C(c1c(F)cccc1F)N1CCN(S(=O)(=O)c2ccc3c(c2)OCCO3)CC1,inactive

row,SMILES,Potency
1,C/C(N)=C(/C#N)C(=O)COC(=O)C1=NN(c2ccccc2)C(=O)CC1,inactive
2,Cc1cc(=O)n2[nH]c(-c3cccc(Cl)c3)cc2n1,15.1 µM (active)
3,C=CCNC(=O)COC(=O)CNC(=O)c1cc(Cl)cc([N+](=O)[O-])c1,inactive
4,CC(=O)Oc1ccc(C(=O)Nc2nccs2)cc1,10.7 µM (active)
5,COc1cc(OC)cc(-c2c(-c3ccc(F)cc3)c3cc(-c4ccc5cc[nH]c5c4)ccc3n2C)c1,inactive
6,O=C(/C=C/c1ccc(Cl)c([N+](=O)[O-])c1)c1cccnc1,inactive
7,Cc1ccc(-c2nc(C#N)c(NCCCn3ccnc3)o2)cc1,21.3 µM (active)
8,Cc1cccc(-c2nc(CS(=O)CC(=O)NC(C)CCc3ccccc3)c(C)o2)c1 (stereo not drawn),inactive
9,CCCCn1c(N)c(N(CCC(C)C)C(=O)COC(=O)c2cccnc2OCC)c(=O)[nH]c1=O,inactive
10,COc1ccc(CCNc2nc(-c3ccc(Cl)cc3)cc(C(F)(F)F)n2)cc1OC,inactive
11,COc1ccc(/C=C/C(=O)c2ccc(NS(=O)(=O)c3ccc(C)cc3)cc2)cc1O,6.01 µM (active)
12,Cc1sc2ncnc(Sc3nc4ccccc4s3)c2c1C,inactive
13,COc1ccc(-c2nc(Cn3c(=O)cc(C)c4c(C)nn(-c5ccccc5)c43)c(C)o2)cc1OC,inactive
14,COc1cc(C(F)(F)F)nc2c(Br)c(C(C)(C)C)nn12,inactive
15,CCOC(=O)c1ccccc1NC(=O)COC(=O)C(Cc1c[nH]c2ccccc12)NC(C)=O (stereo not drawn),inactive
16,COc1ccc(Nc2nc(-c3ccccc3)cs2)cc1,0.601 µM (active)
17,COc1ccc(NC(=O)CCNS(=O)(=O)c2ccc3c(c2)CCCC(=O)N3)cc1Cl,inactive
18,Cn1c(NC(=O)c2ccccc2)nc2ccccc21,6.75 µM (active)
19,COc1ccc(OC)c(CNC(=O)Cn2nc(C)c3c(C)n(-c4ccccc4)nc3c2=O)c1,inactive
20,CCCNC(=O)Nc1ccccc1C(=O)Nc1ccc(OC)cc1,inactive
21,COc1ccc2c(CNCCc3ccccc3C)c(C(=O)O)n(Cc3ccccc3C)c2c1,inactive
22,O=C(Nc1ccnc(-c2ccncc2)n1)c1cccs1,inactive
23,COc1ccc2c(C)c(CCC(=O)NC3CC3)c(=O)oc2c1C,inactive
24,Nc1[nH][nH]c(=O)c1N=Nc1ccc2c(c1)OCO2,13.5 µM (active)
25,Cc1cc(C)c2oc(C(=O)Nc3c(C(=O)Nc4ccccc4)oc4ccccc34)cc(=O)c2c1,inactive
